Sampled rows, rich in hits. Any-hit rate of the full collection: about 6.2%.
ATXN viability – viability counter-screen for ATXN expression inhibitors. Potency, µM (highest dose often 56.7 µM), most hits filed as cytotoxic. S2 cells (HEK-293 line with an ATXN2-luciferase reporter) viability, CellTiter-Fluor protease fluorescence, 24 h. AID 651635. actives 0.49% (n = 400,000); note: nearly all actives have a fitted effect of over 40% in size
HT1080 IDH1KD tx – toxicity to HT-1080 IDH1 knockdown cells (counter line); HT-1080 IDH1 knockdown viability, ATP luminescence, 48 h; Potency, µM (doses to about 46.1 µM), for the others: at the highest dose activity, negative = toxicity, most hits filed as cytotoxic; actives 2% (n = 360,000); AID 686971;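 note: 0% = DMSO wells and -100% = cell-free medium wells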
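Luminescent ATP read-out (CellTiter-Glo, 10 min at room temperature) after 48 h compound exposure at 37 °C gave viability of IDH1-knockdown HT-1080 cells. Activity was normalised to DMSO and cell-free wells, then fitted as concentration-response curves.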
KB-V1 MDR tox – KB-V1 MDR subline cytotoxicity; Potency, µM (top dose mostly 46.1 µM), hits mostly cytotoxic; actives 3.4% (n = 400,000); AID 1347076; KB-V1 MDR cells viability, CellTiter-Glo, 72 h; note: % is set by controls: 0 for no effect and ±100 for the full control effect; nearly all actives have a fitted effect of over 60% in size
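Cells of the MDR subline KB-V1 are plated, dosed with compound at multiple concentrations, and incubated 72 h at 37 degrees C; CellTiter-Glo is then added and luminescence read after 10 min.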
HT1080NT lethal – kills 2HG-producing HT-1080-NT fibrosarcoma cells; HT-1080-NT fibrosarcoma viability, CellTiter-Glo ATP luminescence, 48 h; actives 1.6% (n = 360,000); AID 686970; Potency, µM (top dose mostly 46.1 µM), for inactives: at the top dose activity, negative = less viability, most hits filed as cytotoxic;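 note: NT is the 2HG producing partner of a matched IDH1 knockdown line; 0% = DMSO-treated cells and -100% = media-only wells without cells; nearly all actives have a fitted effect of over 55% in size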
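Toxicity toward the 2HG-producing NT line was scored as %Activity, normalised to DMSO and no-cell wells, from CellTiter-Glo luminescence after 48 hours' treatment.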
ATXN2 expr inh – reduces ATXN2 reporter expression in HEK-293 cells; HEK-293 ATXN2-luciferase reporter, luminescence, 24 h; Potency, µM (series often up to 57 µM), for inactives: at the highest dose activity change, negative = inhibition, hits mostly inhibitors; actives 0.72% (n = 360,000); note: % is set by controls: 0 for no effect and ±100 for the full control effect; nearly all actives have a fitted effect of over 55% in size
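ATXN2-luciferase reporter cells (luciferase flanked by upstream and downstream ATXN2 gene portions) were treated 24 h at 37 °C with compounds at up to 57 uM. SteadyGlo luminescence gave expression; GF-AFC fluorescence gave viability.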
KB-3-1 cytotox – kills parental KB-3-1 adenocarcinoma cells; KB-3-1 viability, CellTiter-Glo ATP luminescence, 72 h; AID 1347075; Potency, µM (doses to about 46.1 µM), usual class: cytotoxic; actives 1.4% (n = 400,000); note: % is set by controls: 0 for no effect and ±100 for the full control effect; nearly all actives have a fitted effect of over 60% in size
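Multi-concentration cytotoxicity screen in KB-3-1 cells grown in DMEM lacking phenol red with 10% FBS. After 72 h at 37 °C with compound, ATP-dependent luminescence was recorded.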
Active calls of the source: *; i = inactive; ? = inconclusive; . = not tested or not shown. Calls come from the whole dose curve; as a rule, active = well fitted curve in the direction sought with a large enough effect; inconclusive = small, poorly fitted or top-dose-only effect, or another doubt; inactive = no such curve, though single readings can be large; an effect the other way counts as inactive or inconclusive. Potency is the fitted concentration of half-maximal effect.

SMILES	ATXN viability	HT1080 IDH1KD tx	KB-V1 MDR tox	HT1080NT lethal	ATXN2 expr inh	KB-3-1 cytotox
CCOC(=O)c1c(C)[nH]c(C)c1S(=O)(=O)N1CCC(C(=O)NCc2ccccc2Cl)CC1	i	.	i	.	-6%	i
Nc1c(C(=O)Nc2ccc(S(=O)(=O)N3CCCC3)cc2)sc2nc3ccc(OC(F)(F)F)cc3cc12	.	?	?	?	?	15µM*
OC(c1ccc2c(c1)CN(Cc1c[nH]c3ccccc13)CCO2)c1ccccn1 (centres undefined)	i	.	.	.	.	.
COC(=O)C[C@H]1CC[C@H](NC(=O)Nc2ccccc2F)[C@@H](CO)O1	.	15%	i	15%	.	i
c1ccc(-c2cc(NCCN3CCCCC3)c3ccccc3n2)cc1	.	21µM*	?	21µM*	28µM*	?
CN1C(=O)CSc2ccc(NC(=O)N3CCN(c4ccccn4)CC3)cc21	i	4%	18µM*	4%	13%	i
O=C(COc1ccc(F)cc1)Nc1nc(-c2ccccn2)cs1	?	?	5.8µM*	-20%	?	?
Cc1ccc2c(c1)c(=O)c(Br)c(C)n2Cc1ccccc1	i	1%	18µM*	6%	10%	?
CCOc1ccccc1NC(=O)CN(c1ccc(OC)cc1)S(=O)(=O)c1c(C)noc1C	i	5.2µM*	2.6µM*	5.2µM*	-18%	5.8µM*
Cc1onc(-c2ccccc2Cl)c1C(=O)Nc1sc2c(c1C#N)CCC2	.	-21%	?	-16%	.	i
Cc1ccc(-c2nc(C=Nc3ccc(O)cc3)c(O)o2)cc1	i	?	?	?	.	i
COc1cc(CNc2nc(C)c([N+](=O)[O-])c(C)c2C#N)cc(OC)c1	i	-1%	7.3µM*	-1%	-2%	?
COCC(=O)N(C)C[C@H]1Oc2ncc(C#C[C@H](C)O)cc2C(=O)N([C@@H](C)CO)C[C@H]1C	i	-6%	i	-3%	4%	i
COc1ccccc1OCc1nc2ccccc2n1Cc1ccccc1	?	.	i	.	14%	i
COc1ccc(NC(=O)c2sc3nc[nH]c(=O)c3c2C)cc1OC	i	.	?	.	5%	i
COc1ccc(CN2CCN(C(=O)CCC(=O)c3ccc(C)s3)CC2)cc1OC	?	12%	4.1µM*	11%	10%	i
O=S(=O)(c1ccc(F)c(F)c1F)N1CCN(c2ncnc3sccc23)CC1	i	-29%	2.3µM*	-6%	0%	?
CCOc1ccc(NC(=O)CN(C)C(=O)c2ccc(COc3ccccc3)cc2)cc1OCC	i	-7%	9.2µM*	-5%	5%	i
CN(C)S(=O)(=O)c1ccc(N2CCN(S(=O)(=O)c3ccc(F)cc3)CC2)c(Cl)c1	i	7.1µM*	5.8µM*	10µM*	-33%	?
Cc1ccc(CNC(=O)c2ccc(-n3cccc3)cc2)cc1	i	5%	i	3%	10%	i
CN(C)c1ncnc2c1ncn2C1OC(CO)C(O)C1O (centres undefined)	?	13µM*	?	13µM*	59%	8.2µM*
CC1=Nc2cc(C(=O)NCCc3ccccc3)ccc2Sc2c(C)ccc(C)c21	?	.	0.41µM*	.	-18%	0.65µM*
C=CCC1CCCCC12NC(=O)N(c1ccccc1)N2 (centres undefined)	i	?	i	?	-14%	i
C=CCNCCOCCOc1ccccc1-c1ccccc1	i	-9%	i	-11%	.	i
Cc1cc(NC(=O)CCN2CCN(C/C=C/c3ccccc3)CC2)ccc1Br	i	23µM*	?	21µM*	-22%	?
SMILES	ATXN viability	HT1080 IDH1KD tx	KB-V1 MDR tox	HT1080NT lethal	ATXN2 expr inh	KB-3-1 cytotox
O=c1c2cnn(-c3ccc(F)cc3)c2ncn1Cc1ccc(F)cc1	i	-4%	i	1%	-7%	i
CC(=O)CCC(=O)NC1CCCc2c1cnn2-c1ccc(C(C)(C)C)cc1 (centres undefined)	?	-9%	?	-10%	-11%	i
COc1cccc(CN2C(=O)c3ccccc3C2C(=O)NCCc2ccccc2)c1 (centres undefined)	?	.	i	.	-1%	i
CN(C)S(=O)(=O)N(CC(=O)Nc1ccc(Br)cc1F)c1ccccc1	i	.	i	.	-1%	i
CN(CC1COCCO1)C(=O)c1cnn(-c2nccc(-c3ccccc3C(F)(F)F)n2)c1C1CC1 (centres undefined)	i	.	.	.	.	.
O=S1(=O)C[C@@H](N2CCC[C@@H]2CO)[C@H](COCc2ccccc2)N1	i	-1%	i	18%	2%	i
COc1ccc(C(CCNCc2ccc(OC(C)C)cc2)c2ccccc2OC)cc1 (centres undefined)	14µM*	?	23µM*	?	.	?
O=C(Nc1cccc(S(=O)(=O)NC2=NCCCCC2)c1)c1cc(-c2ccccc2Cl)nc2ccccc12	?	-15%	i	8%	-20%	i
CCCN1CCC(=NNc2ccc(S(=O)(=O)N3CCOCC3)cc2[N+](=O)[O-])CC1	i	15µM*	7.3µM*	?	-20%	4.6µM*
c1ccc(OCc2nnc3ccc(-c4ccccc4)nn23)cc1	.	.	i	.	.	i
O=C(CCCCCCCC(=O)N1CCCCCC1)N1CCCCCC1	i	1%	.	0%	-4%	.
Nc1nnc(/C=C/c2cccc([N+](=O)[O-])c2)s1	i	-5%	i	-2%	.	i
Cc1cccn2c(=O)c(C(=O)N3CCN(c4ccc(Cl)cc4)CC3)cnc12	i	.	i	.	-23%	i
COC(=O)c1ccc2c(=O)n(CC3CCCO3)c(SCC(=O)Nc3ccccc3OC)nc2c1 (centres undefined)	?	3%	3.3µM*	3%	30%	i
Cc1cc(C)c2c(N)c(C(=O)Nc3cccc(C)c3C)sc2n1	i	?	6.5µM*	-12%	22%	?
CSc1nc2ccccc2cc1/C=C(\C#N)c1cccc(Cl)c1	i	4.6µM*	?	4.6µM*	-16%	21µM*
C[C@H]1CN([C@@H](C)CO)C(=O)c2cccc(NC(=O)Nc3ccc(C(F)(F)F)cc3)c2O[C@@H]1CN(C)C(=O)Nc1ccc(F)cc1	13µM*	?	i	?	20µM*	?

Source: PubChem (National Center for Advancing Translational Sciences (NCATS))
